Source: PubChem BioAssay
hNpr1 antagonist – blocks ANP-stimulated signaling of human Npr1 receptor; hit rate 1.6% among 76,000; Potency, µM (series often up to 46.3 µM), without a hit: at the top dose activity change, negative = inhibition, most hits filed as inhibitors; HEK293 hNpr1 GloSensor cGMP, ANP-stimulated luminescence; calls by dose curve; note: % is set by controls: 0 for no effect and ±100 for the full control effect; nearly all actives have a fitted effect of over 60% in size
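HEK293 cells stably expressing human Npr1 and cGMP GloSensor pGS-40F, loaded 2 h with 2% GloSensor reagent, given compound 30 min at room temperature. Luminescence read before and 20 min after 0.1 nM hNppA.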
HEK cytotox – cytotoxic compounds in HEK 293 cells. HEK 293 viability, ATP luminescence (CellTiter-Glo), 48-72 h. Potency, µM (top dose mostly 115 µM), without a hit: at the highest dose activity change, negative = cytotoxicity, hits mostly inhibitors. hit rate 6.6% among 94,000; note: % is set by controls: 0 for no effect and ±100 for the full control effect; nearly all actives have a fitted effect of over 60% in size
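HEK 293 seeded at 250 cells/well receive compound via pintool. After 48 or 72 hr at 37 degree Celsius, 5% CO2 and 95% humidity, CellTiter-Glo is dispensed and luminescence read following 10 min at room temperature.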
GPT2 inh – GPT2 alanine aminotransferase inhibition. Q8TD30. AID 1671188. Potency, µM (series often up to 57.7 µM), for the others: top-dose activity change, negative = inhibition, actives largely listed as inhibitors. hit rate 0.25% among 100,000. Recombinant GPT2, coupled pyruvate oxidase/HRP Amplex Red fluorescence; note: % is set by controls: 0 for no effect and ±100 for the full control effect; nearly all actives have a fitted effect of over 60% in size
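Fluorescence of coupled pyruvate oxidase/HRP/Amplex Red system (50uM Amplex, 30 min, dark) reports pyruvate formed by GPT2. Enzyme reaction: 10ng/uL GPT2, 2mM L-alanine, 250uM a-KG, 30 min room temperature, pH 7.5; 50uM AOA control.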
3T3 cytotox – cytotoxic compounds in NIH 3T3 cells; NIH 3T3 viability, CellTiter-Glo ATP luminescence, 48-72 h; Potency, µM (doses to about 96.7 µM), for inactives: at the top dose activity change, negative = cytotoxicity, actives largely listed as inhibitors; hit rate 4.3% among 94,000; note: % is set by controls: 0 for no effect and ±100 for the full control effect; nearly all actives have a fitted effect of over 55% in size
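First NIH 3T3 cells are plated at 400 cells/well; next compound is pinned in; then plates incubate 48 or 72 hr at 37 °C; finally CellTiter-Glo is added and luminescence read after 10 min.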
FLuc inh-1 – Photinus pyralis luciferase inhibition | P08659 | purified P. pyralis luciferase, luminescence, biochemical | Potency, µM (top dose mostly 115 µM), hits mostly inhibitors | hit rate 2.5% among 76,000; note: % is set by controls: 0 for no effect and ±100 for the full control effect; nearly all actives have a fitted effect of over 65% in size
Target sequence (P08659 whole entry, looked up): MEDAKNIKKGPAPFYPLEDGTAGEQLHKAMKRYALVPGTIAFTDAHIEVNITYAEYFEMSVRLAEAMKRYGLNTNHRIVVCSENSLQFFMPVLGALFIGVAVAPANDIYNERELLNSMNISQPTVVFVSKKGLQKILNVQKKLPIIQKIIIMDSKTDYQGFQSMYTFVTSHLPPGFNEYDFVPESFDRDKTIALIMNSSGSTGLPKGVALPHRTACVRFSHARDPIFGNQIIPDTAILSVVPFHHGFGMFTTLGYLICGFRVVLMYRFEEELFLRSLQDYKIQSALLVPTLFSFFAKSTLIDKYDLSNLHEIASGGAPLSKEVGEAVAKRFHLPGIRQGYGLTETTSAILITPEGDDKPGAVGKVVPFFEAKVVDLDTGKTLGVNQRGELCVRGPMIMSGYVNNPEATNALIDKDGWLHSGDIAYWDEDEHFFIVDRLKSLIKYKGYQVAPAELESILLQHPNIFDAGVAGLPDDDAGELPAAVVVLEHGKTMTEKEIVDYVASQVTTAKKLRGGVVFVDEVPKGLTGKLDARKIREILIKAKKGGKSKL
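Biochemical qHTS: compound (6-point titration) added to 10uM D-luciferin plus 10uM ATP in Tris acetate pH 7.5 buffer with Mg, Tween-20 and BSA, then purified enzyme at 10nM; light output imaged.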
FLuc SDR no ATP – binders stabilizing firefly luciferase, without ATP. hit rate 7.8% among 1,300. Potency, µM (series often up to 32.7 µM), without a hit: top-dose activation (signal gain), hits mostly activators. shares compounds with FLuc inh-1. Purified FLuc-C-HiBiT, Nano-Glo HiBiT luminescence, no ATP; note: nearly all actives have a fitted effect of over 55% in size
FLuc SDR ATP – stabilizes firefly luciferase with ATP present; AID 1963319; hit rate 8.7% among 1,300; shares compounds with FLuc inh-1; purified FLuc-C-HiBiT + ATP, HiBiT complementation luminescence; Potency, µM (doses to about 32.7 µM), for the others: at the top dose activation (gain of signal), hits mostly activators;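 note: signal reports ligand binding via conformational change of the enzyme rather than luciferase catalysis; % of control where 0% means no effect; nearly all actives have a fitted effect of over 55% in size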
FLuc inh-2 – firefly luciferase enzyme inhibition; Potency, µM (titrated, usually from 32.7 µM), for the others: at the top dose activity change, negative = inhibition, usual class: inhibitors; hit rate 42% among 1,300; AID 1963320; purified FLuc-C-HiBiT enzyme, luciferin luminescence; shares compounds with FLuc inh-1; note: % is set by controls: 0 for no effect and ±100 for the full control effect; nearly all actives have a fitted effect of over 70% in size
Numbers without * were called inactive; [ ] = dose if it differs, or a comment. A selection follows. Unless noted, calls come from the whole dose curve; as a rule, active = well fitted curve in the direction sought with a large enough effect; inconclusive = small, poorly fitted or top-dose-only effect, or another doubt; inactive = no such curve, though single readings can be large; an effect the other way counts as inactive or inconclusive. Potency is the fitted concentration of half-maximal effect.

O=C(CCCS(=O)(=O)c1ccc(Cl)cc1)Nc1ccc(O)c(-c2nc3ccccc3s2)c1 was read as FLuc SDR no ATP 17.2%, FLuc SDR ATP 9.5% and FLuc inh-2 0.4%.
CC(=O)N1CCC(N2C(=O)c3c(c(C)nn3-c3ccccc3)C2C(C)C)CC1 (centres undefined) was read as HEK cytotox -20.1% and 3T3 cytotox inconclusive.
For CC(C)c1nc2c(c(-c3ccc(O)cc3)n1)CCN(Cc1ccccn1)CC2 the results were hNpr1 antagonist -2.1%, HEK cytotox 0.9%, GPT2 inh 0.1%, 3T3 cytotox -21.3%, FLuc inh-1 inactive, FLuc SDR no ATP 8.2%, FLuc SDR ATP 8.4% and FLuc inh-2 -5.6%.
Screening Cc1ccc(-c2cc(C(=O)N3CCC(Cc4nncn4CC4CC4)CC3)c3ccccc3n2)cc1C returned hNpr1 antagonist inconclusive, HEK cytotox inconclusive, GPT2 inh inactive, 3T3 cytotox 20µM*, FLuc inh-1 1.58µM*, FLuc SDR no ATP 12.4µM*, FLuc SDR ATP inconclusive and FLuc inh-2 1.97µM*.
`Cc1cccc(-c2nc3cc(C(=O)NC4CCCCCC4)ccc3o2)n1` gave HEK cytotox inconclusive, GPT2 inh 1.0% and 3T3 cytotox inconclusive.
COc1ncccc1CN1CC[C@@H]2OCC(=O)N(c3ccccc3)[C@H]2CC1 was read as hNpr1 antagonist -12.7%[70.6 µM], HEK cytotox inconclusive, GPT2 inh -1.9%[88.5 µM], 3T3 cytotox -20.8%[138 µM] and FLuc inh-1 inactive.
For COc1cccc(F)c1-c1ccc(COc2ccc3c(cnn3CCC(=O)O)c2)cc1 the results were hNpr1 antagonist -8.4%[70.6 µM], HEK cytotox inconclusive, GPT2 inh -17.3%[88.5 µM], 3T3 cytotox inconclusive, FLuc inh-1 25.1µM*, FLuc SDR no ATP 16.2%[49.3 µM], FLuc SDR ATP 10.1%[49.3 µM] and FLuc inh-2 inconclusive.
CNC(=O)CN(C)Cc1cc(Cl)ccc1OCC(O)CN1CCCCCC1 (centres undefined) was read as hNpr1 antagonist 0.7%, HEK cytotox inconclusive, GPT2 inh 2.5%, 3T3 cytotox inconclusive and FLuc inh-1 inactive.
`O=C(NCc1n[nH]c2c1CCC2)c1coc(COc2cccc(F)c2F)n1` gave hNpr1 antagonist -3.3%, HEK cytotox -24.7%, GPT2 inh 2.8%, 3T3 cytotox inconclusive and FLuc inh-1 inactive.
`COc1cccc(CC(=O)NCC23CCCC=C2N(CC2CC2)C(=O)CC3)c1` (centres undefined) gave HEK cytotox inconclusive, GPT2 inh inactive and 3T3 cytotox inconclusive.
COc1cccc(-c2nc3cc(NC(=O)c4ccc(C)c([N+](=O)[O-])c4)ccc3s2)c1 was read as FLuc SDR no ATP 8.9%, FLuc SDR ATP 9.2% and FLuc inh-2 -15.0%.
For COc1cc(OC)cc(C(=O)Nc2ccccc2-c2nc3ccccc3s2)c1 the results were FLuc SDR no ATP 12.4%, FLuc SDR ATP 9.8% and FLuc inh-2 -4.2%.
`O=C(c1ccc(F)cc1F)N1CCC(Cc2nc(-c3cnccn3)no2)CC1` gave hNpr1 antagonist -2.3%, HEK cytotox -6.1%, GPT2 inh inactive, 3T3 cytotox -9.0% and FLuc inh-1 inactive.
For CN(C(=O)c1ccc(Cl)nc1)C1CCc2ccccc21 (centres undefined) the results were hNpr1 antagonist -3.5%[70.6 µM], HEK cytotox inconclusive, GPT2 inh inactive, 3T3 cytotox -20.0%[138 µM] and FLuc inh-1 inactive.
For COc1cccc(NC(=O)Cn2c(=O)n(-c3ccccc3)c(=O)c3c2cc(C)n3C)c1 the results were hNpr1 antagonist 1.4%, HEK cytotox inconclusive, GPT2 inh -16.6%, 3T3 cytotox -22.8% and FLuc inh-1 inactive.
Screening CCCn1ncnc1C(C)NC(=O)C1CCN(C(=O)C2CC2)CC1 (centres undefined) returned hNpr1 antagonist -0.1%, HEK cytotox -3.3%, GPT2 inh inactive, 3T3 cytotox -4.7% and FLuc inh-1 inactive.
